Compound activity (PubChem)
This excerpt belongs to a sample that is enriched for hits.
PglD inh = PglD (C. jejuni) enzyme inhibition; purified PglD enzyme, DTNB colorimetric CoA detection; inhibition, % at 12.5 µM; 0.098% of 360,000 active; AID 602405; in the data active = inhibition above about 16%, passing the limit was not always enough; inconclusive = no clear call, values can overlap the other calls
NRP1-CendR mod = modulators of CendR peptide binding to human neuropilin-1. FAM-RPARPAR peptide binding to NRP-1, fluorescence polarization. AID 602438. 0.85% of 360,000 active. inhibition, % at 25 µM. O14786;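 active = inhibition or corrected inhibition above about 18%, plus a signal ratio from 0.5 to 1.5, limit read from the data, passing the limit was not always enough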
ALR inh = human ALR oxidase inhibition via reduced H2O2; P55789; purified ALR, DTT oxidation, H2O2 HRP-luminol luminescence; 3.8% of 290,000 active; AID 485317; inhibition, % (no concentration beside the values);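 active = mean replicate inhibition above about 79%, with every replicate also reaching it, limit read from the data; inconclusive = only one of the two criteria met; inactive = mean below limit and not every replicate reaching it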
Target sequence (P55789 whole entry, looked up): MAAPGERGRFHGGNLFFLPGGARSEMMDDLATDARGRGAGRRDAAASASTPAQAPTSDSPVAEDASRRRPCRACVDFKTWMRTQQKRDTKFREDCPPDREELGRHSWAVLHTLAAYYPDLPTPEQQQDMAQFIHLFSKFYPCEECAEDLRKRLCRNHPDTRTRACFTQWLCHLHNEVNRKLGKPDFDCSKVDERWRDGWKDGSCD
ARNT-TACC3 inh = disrupts binding between human ARNT and TACC3; inhibition, % at 9.99 µM; AlphaScreen His-ARNT PAS-B/GST-TACC3 binding, luminescence; TACC3 fragment carries E629A point mutation; AID 623870; 0.66% of 390,000 active; Q9Y6A5;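 active = mean inhibition of replicates at least 50% and at least half of replicates each reaching 50%; inconclusive = half or more replicates reach 50% but mean below 50%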;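 also: 0% = complete ARNT plus TACC3 wells and 100% = ARNT alone without TACC3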
PDI inh = blocks human protein disulfide isomerase activity. P07237. PDI insulin aggregation turbidity, A650, 90 min. inhibition, % at 10 µM. 0.052% of 350,000 active. AID 588391;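 active = mean inhibition across replicates of 30% or more, whatever share of single replicates reach that level; inconclusive = mean inhibition below 30% while every single replicate reaches 30%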
ERp5 block = blocks human ERp5 reductase activity on insulin. inhibition, % at 9.99 µM. 0.05% of 350,000 active. AID 651711. Q15084. ERp5 insulin aggregation, absorbance 650 nm, 90 min;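 active = mean replicate inhibition above about 25%, with every replicate also reaching it, limit read from the data, passing the limit was not always enough; inconclusive = only one of those two criteria met; inactive = neither criterion met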
Target sequence (Q15084 whole entry, looked up): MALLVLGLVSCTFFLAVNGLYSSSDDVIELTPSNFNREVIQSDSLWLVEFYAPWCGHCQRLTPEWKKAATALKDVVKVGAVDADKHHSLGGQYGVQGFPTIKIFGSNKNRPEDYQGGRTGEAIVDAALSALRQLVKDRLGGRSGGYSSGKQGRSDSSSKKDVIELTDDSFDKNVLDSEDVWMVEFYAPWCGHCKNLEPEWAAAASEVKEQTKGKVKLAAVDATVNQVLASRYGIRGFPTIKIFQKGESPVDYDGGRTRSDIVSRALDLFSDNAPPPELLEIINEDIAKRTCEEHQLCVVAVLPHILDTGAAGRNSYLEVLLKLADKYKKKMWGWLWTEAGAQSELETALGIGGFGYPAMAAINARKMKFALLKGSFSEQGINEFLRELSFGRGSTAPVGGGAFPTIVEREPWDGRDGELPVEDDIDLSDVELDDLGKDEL
The depositor's hits bear a star; ? = inconclusive; nt = no result shown.

SMILES | PglD inh | NRP1-CendR mod | ALR inh | ARNT-TACC3 inh | PDI inh | ERp5 block
COCc1cn(CC[C@H]2CC[C@H](NC(=O)Nc3ccc(OC)cc3)[C@H](CO)O2)nn1 | 5 | nt | nt | -28 | nt | 1
Cc1noc(C)c1S(=O)(=O)Nc1ccc2c(c1)CC(=O)N([C@H](C)CO)C[C@H](C)[C@@H](CN(C)CC1CCCCC1)O2 | -1 | nt | nt | 4 | nt | -2
C[C@@H]1CCCCO[C@@H](CN(C)C(=O)C2CCCCC2)[C@H](C)CN([C@@H](C)CO)C(=O)c2cc(NC(=O)Cc3ccccc3)ccc2O1 | -1 | nt | nt | -2 | nt | -8
Cc1ccc(SCc2c(C#N)c3ccccc3n2C)cc1 | -2 | 1 | 99* | -2 | -2 | nt
Oc1cc2ccccc2cc1-c1n[nH]c(=S)n1Cc1ccco1 | nt | 21* | nt | 0 | 1 | 3
CNS(=O)(=O)c1cccc(C(=O)OCc2csc(-c3ccccc3)n2)c1 | -6 | 5 | ? | 0 | -1 | nt
Cc1oc(-c2ccccc2)nc1CS(=O)CC(=O)NC1CCCC1 (stereo unspecified) | -6 | -2 | 99* | -3 | nt | 1
COc1cc(-c2nc3ccc4ccccc4c3c3c2CCC3)ccc1O | 1 | -12 | 96* | 0 | -11 | 2
COc1nc(-c2ccccc2)cc(C(F)(F)F)n1 | 3 | 13 | -4 | -13 | 0 | -1
N#Cc1ccsc1NC(=O)CN1CCN(c2ccccc2O)CC1 | nt | 3 | 99* | -2 | -18 | nt
CCOC(=O)N1CCN(c2ccc(Cl)cc2)CC1 | 14 | 24 | 41 | -5 | 9 | -3
CNC[C@H]1OCCCC[C@@H](C)Oc2ccc(NS(=O)(=O)c3ccc(F)cc3)cc2C(=O)N([C@H](C)CO)C[C@@H]1C | -3 | nt | nt | -1 | nt | 1
CCOC(=O)c1[nH]c2ccc(F)cc2c1NC(=O)CCN1CCOCC1 | nt | -12 | -2 | nt | 6 | -3
Cc1noc(C)c1S(=O)(=O)N(C)C[C@@H]1OCCCC[C@@H](C)Oc2ccc(NC(=O)Nc3cccc4ccccc34)cc2C(=O)N([C@@H](C)CO)C[C@H]1C | 4 | nt | nt | -6 | nt | 3
CNCc1ccccc1Sc1ccc(O)c(O)c1 | nt | 3 | 99* | nt | -3 | -3
CCOc1ccccc1C1C(C#N)=C(N)Oc2cc(N)ccc21 (stereo unspecified) | 0 | -2 | 98* | -3 | -11 | nt
CCOC(=O)c1c(OCC)[nH]c2c1cc(O)c1ccccc12 | -5 | -6 | 99* | 33* | -3 | nt
COc1cccc(CNCc2ccc(OC)c3ccccc23)c1OC | 3 | 7 | -14 | 9 | 4 | 5
Nc1nc(SCC(=O)Nc2ccc([N+](=O)[O-])cc2Br)n[nH]1 | -1 | -11 | 48 | 1 | 7 | nt
COc1ccc(-n2nnnc2SC(C)C(=O)NC2CCCC2)cc1 (stereo unspecified) | 0 | 20* | -6 | -1 | -5 | -4
Cc1nc(S/C(=C/c2ccc(-c3ccc(C(=O)O)cc3)o2)C(=O)O)n[nH]1 | -16 | -89 | nt | 18 | 7 | 4
COc1nc(-c2ccccc2Cl)ccc1C#N | -1 | -10 | 98* | -11 | 21 | nt
COc1cccc(NC(=O)N[C@H]2C=C[C@@H](CC(=O)Nc3ccccc3)O[C@H]2CO)c1 | -1 | nt | nt | 0 | nt | -2
O=C(C[C@@H]1CC[C@@H]2[C@H](COC[C@@H](O)CN2C(=O)c2ccccc2F)O1)NCc1ccccc1 | 1 | nt | nt | -9 | nt | -1
O=C(O)CC/C(=N\Nc1ccc([N+](=O)[O-])cc1)c1ccccc1 | -19 | -60 | 98* | 2 | 21 | 1
SMILES | PglD inh | NRP1-CendR mod | ALR inh | ARNT-TACC3 inh | PDI inh | ERp5 block
CN(C)c1ccc(/C=N/NC(=O)Cn2nnc3ccccc32)cc1 | nt | -42 | 99* | 3 | 9 | nt
COCC(=O)N1[C@H](CO)[C@@H](c2ccccc2)C12CN(C(=O)NC1CCCCC1)C2 | nt | nt | nt | nt | nt | 0
COc1ccc(-c2csc(C)n2)cc1Br | 4 | 9 | nt | 0 | -5 | -1
CCCNC(=O)N1[C@@H]2Cn3c(ccc(-c4cccc(OC)c4)c3=O)[C@H]1[C@@H](C(=O)NCC)[C@@H]2CO | -3 | nt | nt | 21 | nt | -1
Cc1ccc(S(=O)(=O)N[C@@H]2CC[C@H](CC(=O)NCCN3CCCCC3)O[C@@H]2CO)cc1 | -1 | nt | nt | nt | nt | 0
Cc1ccc(OCC(=O)NCCN2CCOCC2)cc1C | nt | 10 | 87* | -6 | -17 | nt
CCc1cccc(NC(=O)CSc2nc3c(c(=O)[nH]2)CCCC3)c1 | nt | nt | -6 | nt | nt | nt
CC(CCc1ccccc1)NC(=O)CN1CCSc2ccccc21 (stereo unspecified) | nt | -2 | 99* | 4 | 1 | -57
Oc1ccc(Br)cc1/C=N/n1c(-c2ccccc2)n[nH]c1=S | -7 | -10 | 67 | -1 | -40 | 0
CCOC(=O)/C(=C/C=C1\Sc2cc(OCC)c(OCC)cc2N1CC)C(C)=O | nt | 133 | 92* | 51* | 3 | 3
COC(=O)c1ccc(CSC(=N)N)o1 | -6 | -4 | nt | -8 | 0 | 6
COCC(C)NC(=O)CCS(=O)(=O)c1nc(-c2ccc(OC)cc2)cc(C(F)(F)F)n1 (stereo unspecified) | 20 | -9 | 97* | -4 | 17 | nt
CCCNC(=O)N[C@@H]1CC[C@@H](CC(=O)NC2CCCCC2)O[C@@H]1CO | 0 | nt | nt | -4 | nt | -11
CCOC(=O)c1c(C)[nH]c(N=Nc2ccccc2)c1C | -90 | 3 | 87* | 33 | 9 | nt
CC(=O)C(=Cc1ccc(Cl)cc1)C(=O)c1ccccc1 | nt | 22* | nt | nt | nt | 5
CC1(C)C(=O)Nc2ccccc2N1C(=O)COC(=O)c1ccc([N+](=O)[O-])o1 | -5 | 3 | nt | -6 | -1 | -10
CC(C)CC#Cc1cnc2c(c1)C(=O)N([C@H](C)CO)C[C@@H](C)[C@H](CN(C)Cc1ccccc1C(=O)O)O2 | 0 | nt | nt | -4 | nt | 9
COc1ccccc1NC(=O)N1CCCCN2[C@H](CO)[C@@H](c3ccc(-c4ccccc4)cc3)[C@@H]2C1 | 1 | nt | nt | 16 | nt | -3
CN(C)S(=O)(=O)c1ccc(C(=O)NC(=O)CSc2ccccc2)cc1 | nt | -3 | 7 | -11 | 2 | nt
Cc1cc(NC(=O)CSc2nc3c(cc2C#N)CCCC3)no1 | nt | -15 | -9 | -1 | 9 | nt
